Values joined by “and” are separate entries in the source; they are usually repeats but may differ in a detail not shown here. Identical values can stand only once. Values without a mark were called inactive. Inconclusive results are not listed. Active and inactive are the calls of the source. Unless noted, calls follow the shape of the dose curve; as a rule, active = well fitted curve in the direction sought with a large enough effect in the repeat runs; inconclusive = weak or mixed curves; inactive = no such curve, though single readings can be large; an effect the other way counts as inactive or inconclusive.

Test [1] in a line: qHTS assay to test for compound auto fluorescence at 535 nm (green) in HEK293 cells (AID 720680). (qHTS replaces the single test concentration by a dilution series.)
Test [2] can be described thus: qHTS assay to test for compound auto fluorescence at 535 nm (green) in HEK293 cell free culture (AID 720682). The method in brief:
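DMEM + 10% FBS, cell-free; cpd or DMSO pinned in; Ex485/Em535 read; output as fluorescein-equivalent signal.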

Test [3] is described as follows: qHTS assay to test for compound auto fluorescence at 590 nm (red) in HEK293 cell free culture (AID 720683). In a few lines:
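Red-channel autofluorescence of compounds in culture medium (DMEM, 10% FBS), no cells, measured at 540/590 nm. Rose Bengal sodium is the reference fluorophore for equivalence.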

Test [4] in a line: qHTS assay to test for compound auto fluorescence at 590 nm (red) in HepG2 cell free culture (AID 720684). The method in brief: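 Plate contents were MEM with 10% FBS plus test compound or DMSO, no cells. Fluorescence was recorded with 540 nm excitation and 590 nm emission.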
Test [5] in a line: qHTS assay to test for compound auto fluorescence at 460 nm (blue) in HepG2 cell free culture (AID 720685). The method in brief: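 Compound (23 nL) or DMSO pinned into cell-free MEM with 10% FBS; blue fluorescence read at 405/460 nm excitation/emission, expressed as auto-fluorescence equivalency to triamterene.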
Test [6] is described as follows: qHTS assay to test for compound auto fluorescence at 535 nm (green) in HepG2 cell free culture (AID 720686).
Test [7] in a line: qHTS assay to test for compound auto fluorescence at 460 nm (blue) in HepG2 cells (AID 720687). In a few lines: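 Blue-channel autofluorescence (Ex/Em 405/460 nm, triamterene-equivalent) was measured after 1 hr compound exposure at 37 C, 5% CO2. Cells were HepG2, plated overnight at 37 C in MEM plus 10% FBS.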
Test [8] addresses Glucocorticoid receptor (Homo sapiens) (UniProt P04150). Description: qHTS assay to identify small molecule agonists of the glucocorticoid receptor (GR) signaling pathway (AID 720691; active = well fitted activation curve with a large enough effect in the signal ratio in the repeat runs, not every such curve was filed as active; the % refers to the signal ratio). The method in brief: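 GR-bla HeLa cells (beta-lactamase reporter under glucocorticoid response element) were plated 4 h at 37 C/5% CO2, given compounds in DMSO, and incubated 18 h at 37 C. LiveBLAzer B/G FRET substrate was added for 2 h at room temperature, then fluorescence intensity read.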

The target is the same in test [9]. Description: qHTS assay to identify small molecule antagonists of the glucocorticoid receptor (GR) signaling pathway (AID 720692; active = well fitted inhibition curve with a large enough effect in the signal ratio in the repeat runs, not every such curve was filed as active; the % refers to the signal ratio). The method in brief: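 GR-bla HeLa cells (beta-lactamase reporter under glucocorticoid response element) were pre-plated 4 h at 37 C, treated with compounds plus 5 nM dexamethasone (final) for 18 h, then read by LiveBLAzer B/G FRET fluorescence after 2 h.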

Test [10] is described as follows: qHTS assay to identify small molecule antagonists of the glucocorticoid receptor (GR) signaling pathway - cell viability counter screen (AID 720693). Also: nearly all actives have a fitted effect of over 55% in size.
The nature of test [11]: qHTS assay for identifying genotoxic compounds that show differential cytotoxicity against isogenic chicken DT40 cell lines with known DNA damage response pathways - Rev3 mutant cell line (AID 743014). Also: nearly all actives have a fitted effect of over 55% in size. Also: potency is read from the fitted curve at half-maximal effect.
Test [12] can be described thus: qHTS assay for identifying genotoxic compounds that show differential cytotoxicity against isogenic chicken DT40 cell lines with known DNA damage response pathways - Rad54/Ku70 mutant cell line (AID 743015). Also: nearly all actives have a fitted effect of over 60% in size. Also: potency is read from the fitted curve at half-maximal effect.
Test [13] can be described thus: qHTS assay to identify small molecule antagonists of the androgen receptor (AR) signaling pathway using the MDA cell line - cell viability counter screen (AID 743041; also: nearly all actives have a fitted effect of over 45% in size; also: potency is read from the fitted curve at half-maximal effect). In a few lines: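 R1881-driven MDA-kb2 AR-luc cells, 3,000/well, were dosed with library compounds for 16 h; cell health came from CellTiter-Fluor fluorescence in the reporter wells.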
The nature of test [14]: qHTS assay for identifying genotoxic compounds that show differential cytotoxicity against isogenic chicken DT40 cell lines with known DNA damage response pathways - wild type cell line (AID 743012). Also: nearly all actives have a fitted effect of over 60% in size. Also: potency is read from the fitted curve at half-maximal effect. In a few lines:
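Parental DNA repair-proficient DT40 cells, 300 per well, were pre-incubated ~0.5 h at 37 C/5% CO2, pin-dosed with compounds in DMSO, then incubated 40 h. Viability was read as CellTiter-Glo luminescence after 30 min at room temperature.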

Test [15] in a line: qHTS assay to identify small molecule antagonists of the androgen receptor (AR) signaling pathway - cell viability counter screen (AID 743033; also: nearly all actives have a fitted effect of over 45% in size).
Test [16] concerns the target Androgen receptor (Homo sapiens) (UniProt P10275). Description: qHTS assay to identify small molecule antagonists of the androgen receptor (AR) signaling pathway (AID 743035; active = well fitted inhibition curve with a large enough effect in the signal ratio in the repeat runs, not every such curve was filed as active; the % refers to the signal ratio). In a few lines:
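HEK293 cells stably carrying a UAS-driven beta-lactamase reporter (AR-UAS-bla GripTite) were plated for 4 h at 37C, then given compound and the agonist R1881 and incubated 16 h. Reporter activity was read by LiveBLAzer B/G FRET fluorescence after 2 h at room temperature.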

The target is the same in test [17]. Description: qHTS assay to identify small molecule agonists of the androgen receptor (AR) signaling pathway (AID 743036; active = well fitted activation curve with a large enough effect in the signal ratio in the repeat runs, with a control signal flat, not every such curve was filed as active; the % refers to the signal ratio). In a few lines:
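Screening used 2,000 AR-bla HEK293 cells per well, treated 16 h at 37C with test compounds in DMSO alongside positive and DMSO-only controls; beta-lactamase activity was then read by LiveBLAzer B/G FRET fluorescence after 2 h at room temperature.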

For test [18] the target is unchanged. Description: qHTS assay to identify small molecule agonists of the androgen receptor (AR) signaling pathway using the MDA cell line (AID 743040; also: nearly all actives have a fitted effect of over 20% in size). The settings on record: MDA-kb2 AR-luc cells, MMTV luciferase, 16 h, active compounds read high. In a few lines: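 After a 5 h incubation at 37C and 0% CO2, MDA-kb2 reporter cells were dosed with compounds in DMSO and kept 16 h under the same conditions. Luciferase activity was then read as luminescence with ONE-Glo.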

Test [19] shares this target. Description: qHTS assay to identify small molecule antagonists of the androgen receptor (AR) signaling pathway using the MDA cell line (AID 743042; also: nearly all actives have a fitted effect of over 55% in size). The method in brief: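 Antagonist mode: compounds plus R1881 agonist added to MDA-kb2 AR-luc cells, incubated 16 h at 37C. Luciferase reporter luminescence quantified, with multiplexed CellTiter-Fluor readout for cell viability.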
% is scaled to controls: 0 for no effect and ±100 for the full control effect.

Androgen receptor (Homo sapiens), sequence (P10275 whole entry, looked up): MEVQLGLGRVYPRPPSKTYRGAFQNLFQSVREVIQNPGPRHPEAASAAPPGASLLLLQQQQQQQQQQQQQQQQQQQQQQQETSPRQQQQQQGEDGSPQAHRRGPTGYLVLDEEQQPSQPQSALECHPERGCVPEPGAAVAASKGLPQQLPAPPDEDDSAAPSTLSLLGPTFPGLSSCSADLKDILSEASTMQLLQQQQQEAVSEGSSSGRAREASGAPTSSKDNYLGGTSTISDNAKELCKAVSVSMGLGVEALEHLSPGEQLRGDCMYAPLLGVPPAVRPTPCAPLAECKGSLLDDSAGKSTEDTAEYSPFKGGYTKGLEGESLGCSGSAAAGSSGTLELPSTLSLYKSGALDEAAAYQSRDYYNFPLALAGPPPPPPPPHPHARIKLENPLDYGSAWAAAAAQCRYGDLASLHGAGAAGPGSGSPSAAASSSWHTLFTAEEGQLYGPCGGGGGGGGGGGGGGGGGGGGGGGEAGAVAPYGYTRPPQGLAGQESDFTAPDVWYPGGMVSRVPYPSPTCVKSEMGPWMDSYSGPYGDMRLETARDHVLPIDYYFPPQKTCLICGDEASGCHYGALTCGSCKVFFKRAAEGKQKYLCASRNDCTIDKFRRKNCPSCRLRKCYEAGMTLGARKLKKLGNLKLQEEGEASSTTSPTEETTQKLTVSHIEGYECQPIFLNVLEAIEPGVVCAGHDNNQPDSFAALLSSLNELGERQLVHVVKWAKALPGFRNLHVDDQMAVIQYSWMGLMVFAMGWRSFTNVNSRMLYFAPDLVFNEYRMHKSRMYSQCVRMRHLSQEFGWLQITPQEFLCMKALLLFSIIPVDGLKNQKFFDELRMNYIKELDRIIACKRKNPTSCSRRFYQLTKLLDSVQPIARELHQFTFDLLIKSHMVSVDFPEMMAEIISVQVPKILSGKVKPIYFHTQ
Glucocorticoid receptor (Homo sapiens), sequence (P04150 whole entry, looked up): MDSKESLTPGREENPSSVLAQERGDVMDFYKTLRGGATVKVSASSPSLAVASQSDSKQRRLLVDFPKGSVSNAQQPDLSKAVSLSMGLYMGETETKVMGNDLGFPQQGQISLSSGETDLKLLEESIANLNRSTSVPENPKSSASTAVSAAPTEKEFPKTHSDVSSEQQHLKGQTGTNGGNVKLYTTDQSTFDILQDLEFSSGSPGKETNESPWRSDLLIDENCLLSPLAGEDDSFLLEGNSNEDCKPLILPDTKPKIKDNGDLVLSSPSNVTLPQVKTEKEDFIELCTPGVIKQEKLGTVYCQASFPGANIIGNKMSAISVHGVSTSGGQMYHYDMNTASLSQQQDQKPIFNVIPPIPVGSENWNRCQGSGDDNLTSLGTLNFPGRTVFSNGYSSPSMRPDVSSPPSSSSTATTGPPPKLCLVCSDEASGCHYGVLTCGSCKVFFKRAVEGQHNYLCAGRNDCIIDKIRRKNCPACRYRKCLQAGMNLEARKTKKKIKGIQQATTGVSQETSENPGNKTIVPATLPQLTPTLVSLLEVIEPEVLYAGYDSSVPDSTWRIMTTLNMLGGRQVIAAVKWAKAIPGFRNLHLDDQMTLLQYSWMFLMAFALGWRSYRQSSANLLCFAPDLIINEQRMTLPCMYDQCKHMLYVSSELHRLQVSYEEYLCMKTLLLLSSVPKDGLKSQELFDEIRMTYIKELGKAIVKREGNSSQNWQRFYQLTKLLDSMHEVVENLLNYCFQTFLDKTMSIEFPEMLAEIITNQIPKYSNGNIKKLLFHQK

As to `CC1(C)C(=O)N(Cl)C(=O)N1Cl`, the result in [1], in [2], in test [3], in test [4], in test [6] and in test [8] was inactive. The Potency entry in test [5], in [7], in [9], in test [10], in test [11] and in test [12] was “inactive” each time. In addition, the Potency result in test [13] is “inactive”.
As to `OB(O)O`, the result in test [1], in [2], in test [3], in test [4], in [6] and in [8] was inactive. In addition, the Potency result in test [5], in test [7], in [9], in test [10], in test [14] and in test [11] was “inactive” each time. Besides, the Potency entry in test [12], in test [15] and in test [13] was “inactive” throughout.
Regarding `OC1CCCCC1`, the compound was called inactive in [1], in test [2], in test [3], in test [4], in [6] and in test [8]. Besides, the Potency result in [5], in test [7], in test [9], in test [10], in test [14] and in [11] was “inactive” each time. In addition, the Potency entry in [12], in test [15] and in test [13] was “inactive” throughout.
For `CCCCC(CC)COC(=O)c1ccc(C(=O)OCC(CC)CCCC)cc1` (stereo not given), the compound was called inactive in [1], in test [2], in test [3], in [4] and in test [6]. For the same compound, the Potency entry in test [5], in test [7], in test [10], in test [11], in test [12] and in test [16] was “inactive” throughout. Further, the Potency entry in test [17], in [13] and in test [19] was “inactive” in each case. Further, the activity change in test [18] (at 70.3 µM (top of the series)) was 2.15% and 1.01%.
For `CCCN(CCC)C(=O)SCC`, the compound was classed as inactive in [1], in test [2], in test [3], in [4], in test [6] and in [8]. Also, the Potency result in [5], in test [7], in test [9], in [10], in test [14] and in test [11] was “inactive” throughout. Moreover, the Potency entry in test [12], in [15], in [16], in test [17], in test [13] and in test [19] was “inactive” each time. Also, the activity change in [18] (at 70.3 µM (top of the series)) is 1.01%; in test [18] (at 95 µM (top of the series)), -1.98%.
As to `Cc1cc(C)cc(O)c1`, the compound was classed as inactive in test [1], in test [2], in test [3], in test [4] and in test [8]. In addition, the Potency entry in [5], in test [7], in test [9], in test [10], in test [11] and in test [12] was “inactive” each time.
Consider `CCCCCCCC(=O)O`, for which the compound was classed as inactive in test [1], in [2], in test [3], in test [4] and in test [8]. Besides, the Potency entry in [5], in test [7], in [9], in [10], in [14] and in test [11] was “inactive” each time. The Potency entry in test [12] and in [15] was “inactive” throughout.
Consider `OCC(CO)(CO)CO`, for which the compound was classed as inactive in test [1], in test [2], in test [3], in [4] and in test [6]. Further, the Potency result in [5], in [7], in test [10], in test [14], in test [11] and in test [12] was “inactive” throughout. Further, the Potency result in test [15] and in test [13] was “inactive” throughout.
As to `Cc1nnc(NS(=O)(=O)c2ccc(N)cc2)s1`, the compound was called inactive in test [1], in test [2], in test [3], in test [4] and in [6]. Further, the Potency entry in [5], in test [7], in [10], in test [14], in test [11] and in test [12] was “inactive” each time. In addition, the Potency entry in test [15], in test [16], in test [17], in test [13] and in test [19] was “inactive” in each case. Also, the activity change in test [18] (at 70.3 µM (top of the series)) is 6.45% and 3.21%.
`COc1ccc2cc3[n+](cc2c1OC)CCc1cc2c(cc1-3)OCO2`: the compound was classed as inactive in [1], in test [2], in test [3], in [4], in test [6] and in test [8]. Moreover, the Potency entry in test [5], in [7] and in [10] was “inactive” each time. Moreover, the Potency in [14] was 2.37 µM (active) and 4.36 µM (active); in [11], 3.35 µM (active) and 3.09 µM (active); in test [12], 4.22 µM (active) and 5.49 µM (active); in [13], 22.1 µM (active) and 7.75 µM (active).

These data come from PubChem BioAssay (Tox21).
